Test results: PubChem BioAssay AID2158 (National Center for Advancing Translational Sciences (NCATS), 2009)
Records with an inconclusive call do not appear. Unmarked numbers belong to inactive results. Active and inactive are the calls of the source. Calls follow the shape of the dose curve; as a rule, active = well fitted inhibition curve with a large enough effect; inconclusive = small, poorly fitted or top-dose-only effect; inactive = no such curve, though single readings can be large or run the other way.
Also: nearly all actives have a fitted effect of over 40% in size.
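For activity change, negative = inhibition in this document: plate controls were uninhibited enzyme control for no effect and buffer wells lacking enzyme for full effect.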
Potency is read from the fitted curve at half-maximal effect.

The compounds below were run against Cruzipain (Trypanosoma cruzi) (UniProt P25779) (assay: Confirmation qHTS Assay for Inhibitors of Cruzain). Conditions: purified cruzain, Z-FR-AMC fluorescence, 0.01% Triton.
Sequence of Cruzipain (Trypanosoma cruzi) (P25779 123-467 limits assumed): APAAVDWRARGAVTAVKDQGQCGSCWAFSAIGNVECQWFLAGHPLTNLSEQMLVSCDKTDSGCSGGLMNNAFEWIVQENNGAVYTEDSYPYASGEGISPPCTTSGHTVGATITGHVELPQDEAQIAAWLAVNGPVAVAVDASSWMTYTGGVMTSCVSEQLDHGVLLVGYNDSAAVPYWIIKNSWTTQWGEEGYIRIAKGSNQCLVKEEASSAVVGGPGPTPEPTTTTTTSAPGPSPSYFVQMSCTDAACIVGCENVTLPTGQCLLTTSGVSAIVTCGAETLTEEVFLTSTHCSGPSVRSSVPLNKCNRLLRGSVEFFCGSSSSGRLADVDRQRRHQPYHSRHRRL
In short: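 Reaction progress from the 60 s rise in AMC fluorescence (ex 360, em 450 nm) after adding 2 uM Z-FR-AMC. Before this, 1.5 nM cruzain sat 15 min at room temperature with compound in pH 5.5 acetate buffer with 5 mM DTT and 0.01% Triton X-100.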
`CCOC(=O)N1CCC(=C2c3ccc(Cl)cc3CCc3cccnc32)CC1` gave an activity change, negative = inhibition of -13.4%. For `CCNc1nc(C#N)nc2c1ncn2-c1cccc(Cl)c1`, the Potency was 0.0631 µM (active). In the case of `N#Cc1nc(N2CCCCC2)nc(N2CCOCC2)n1`, the Potency is reported as 2.82 µM (active). Compound `CC(C)(C)OC(=O)NCC(=O)NNC(=O)C(C(=O)OCc1ccccc1)c1ccccc1` (configuration not stated) has an activity change, negative = inhibition of -3.79%. `c1ccc(CNCc2nnc(-c3cc4ccccc4[nH]3)o2)cc1` showed an activity change, negative = inhibition of -1.64%. In the case of `CC(C)C[C@H](NC(=O)[C@@H]1O[C@H]1C(=O)O)C(=O)NCCCCN=C(N)N`, the Potency is reported as 0.112 µM (active). With `O=c1cc(-c2ccccc2F)nc(-c2ccccc2F)o1` the activity change, negative = inhibition was -25.6%. `O=C(NC(=S)Nc1nc(-c2cccc3ccccc23)cs1)c1cc2ccccc2o1` showed an activity change, negative = inhibition of -1.65%. For `COc1ccc(C(F)(F)F)cc1NC(=O)C(OC(=O)CNC(=O)c1ccccc1)c1ccccc1` (configuration not stated), the Potency was 14.1 µM (active). With `O=C(Cc1nnc(CNC(=O)c2ccccc2)s1)Nc1ccc(C(F)(F)F)cc1Cl` the activity change, negative = inhibition was -3.96%. For `N#Cc1ccc(C(=O)NCC(=O)OC(C(=O)Nc2cc(C(F)(F)F)ccc2Cl)c2ccccc2)cc1` (configuration not stated), the Potency was 12.6 µM (active). `O=C(Cn1cc(CNCc2ccccc2)nn1)Nc1cc(C(F)(F)F)ccc1Cl` showed an activity change, negative = inhibition of 3.4%. `Cc1ccc(C(=O)Oc2oc(-c3ccco3)nc2C=Nc2ccc(Cl)cc2)cc1` was tested, and the Potency was 11.2 µM (active). `O=[S+]([O-])(/C=C/c1nc(Nc2cc(F)cc(F)c2)c2ncn(CC(F)F)c2n1)c1ccccc1` was tested, and the activity change, negative = inhibition was -11.8%. `CCC(C)c1ccccc1OCCn1c(CCNC(=O)C2CCCCC2)nc2ccccc21` (configuration not stated) was tested, and the Potency was 10 µM (active). With `NC(=S)N/N=C/c1ccc(-c2cc(Cl)ccc2Cl)o1` the Potency was 2 µM (active). Compound `CCOC(=O)CNC(=O)C1CCCCC1` has an activity change, negative = inhibition of -11.9%. For `O=C(CNC(=O)C1CCCCC1)OC(C(=O)Nc1cc(C(F)(F)F)ccc1Cl)c1ccccc1` (configuration not stated), the Potency was 5.01 µM (active). `CCSc1nnc(NC(=O)c2ccc(Br)s2)s1` was tested, and the activity change, negative = inhibition was -4.82%. With `Cc1ccc(C(=O)C(OC(=O)CNC(=O)COc2ccccc2C)c2ccccc2)cc1` (configuration not stated) the Potency was 3.16 µM (active). `N#Cc1nc(Nc2cc(F)cc(Cl)c2)nc(NC2CCCC2)n1` was tested, and the Potency was 0.141 µM (active). `N#CN1CCC(NS(=O)(=O)c2ccc(C(F)(F)F)cc2)CC1` showed an activity change, negative = inhibition of -6.95%.
